In all, about 25,000 sequences were measured (“ln(normalized median fluorescence intensity)”: median about 6.7, highest 2% from about 10 on). This is one part of a sample in which the highest values are shown more often than they occur.
tested on: PfHDP1 homeodomain (GST-tagged); experiment: gcPBM binding intensity (ln(normalized median fluorescence intensity)); higher = stronger DNA binding
Summary of the method: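 GST-tagged P. falciparum DNA-binding domains, expressed in E. coli (about 25 μg on average), were applied for 1 h to an Agilent 4 × 180k array of primer-extended double-stranded 36-bp intergenic genomic probes plus negative controls. The binding buffer was 1× PBS with 1% milk, 0.2 mg/ml BSA, 0.5% salmon testes DNA and 0.03% Triton X-100. Bound protein was detected with Alexa488 anti-GST antibody and scanned at 488 nm. Binding intensity is the highest Masliner-normalised natural-log median intensity across replicate spots of either probe orientation.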

In order of falling “gcPBM binding intensity (ln)” value:
1. TGAACTCATAGGAAAACACACATATGTGCAATATAT [CACACA_site6231]  11.3
2. ATATATTTTATATGTGTGCACTATATATATATATAT  10.8
3. TTCTGTATATAGTGTGCACACAATTAAAAAAAAAAA [CACACA_site8400]  10.8
4. TTCTGTATACGGTGTGCACACAATTAAAAAAAAAAA [CACACA_site1416]  10.8
5. TTTCAAATGGAATGTGTGCACATAAATGTAAATAAA  10.8
6. AGACCTTTAATTTGTGTGCACATAATTAGTGTACAT [GTGCAC_site9434]  10.7
7. ATAATGAACAAAGTAGTGCACTTTCCTTATCTTTTC  10.7
8. TTTTCTGTATATTGTGTGCACACAATTAACAAAAAA [GTGCAC_site9817]  10.6
9. TTTTCTATAAGATTTGCACACAACTTATTCTATTAA [CACACA_site3752]  10.6
10. TTTATATTCTTAAGTGTGCACTATATATATATATAT [GTGCAC_site9719]  10.5
11. ATTTTTTTCTTAGGAGTGCACTTATATTTATTTTAT  10.3
12. ATATCTTATAATACGGTGCACTTGACATGAACAACT [GTGCAC_site9987]  10.3
13. TTTTTATTTTCATATGTGCACTTATATATATATATA  10.2
14. TGTGCACATAATTAGTGTACATTTTTTATTTAGACA [XGTACX_site317]  10.1
15. ATTATTACTTTTTGAGTGCACATACACACAGACATA  10
16. AAGATTAAAAATTGCACACAAAAATATATTTTCTAT [CACACA_site1305]  9.78
17. AAGATTAAACATTGCACACAAAAACATATTTTCTAT [CACACA_site530]  9.7
18. AAATTATGAACATATTGTACATATATATATATATAT [XGTACX_site8269]  9.41
19. TAATTATTCTATTAAGTGCATATATTTTTAAAAAGA  9.39
20. TGCAATTTAATATGAGTGCATATATTGAGAAAATAC  9.36
21. TGAATAAATATATATACACACCCATATATATATATA [CACACA_site8833]  9.21
22. ATATATATATATATATGTACATACATACATAGAACT [XGTACX_site2214]  9.21
23. ACAAATAAGTTTTGTAGTACTGTGTATATATATATA [XGTACX_site6901]  8.95
24. ATATTTAAAAATATAGTGCAATTATTCTAATGTGTT  8.89
25. ATCATATTTTTATGTGTGCACTTTTTTTTTTTTTTT [GTGCAC_site9555]  8.73
26. CCTTTCCTTTTATAAGTGCATATAACAAATGTATAC [GTGCAC_site9872]  8.03
27. ATAATAAAATGGAGAGTGCATACATGTTTATTTTAT  7.7
28. TGAACTCATAGGAAAACACACATATGTGTAATATAT [CACACA_site4267]  7.27
29. AATATAAGCAAATACACACACACATATAAATATGTA [CACACA_site7741]  7.03
30. ATAAAATATAAAAACGCACACAATTATAAGGGTGTA [CACACA_site177]  6.96
31. AAACAATAAAAGATTACACACATATATAGCATATAT [CACACA_site1698]  6.82
32. TGAACTCATAGGAAAACACACATATGGGTAATATAT [CACACA_site187]  6.78
33. TCCCTTAATTTTGTGTGTACATATAATATATTTTTA [XGTACX_site2789]  6.76
34. TACATAAACATTTATACACACATTATAAATACATAT [CACACA_site4386]  6.74
35. TTGAACTCTCTTACGCGTACGTGTTATTATGAAAAT [XGTACX_site6265]  6.73
36. TTTTTTTTTCTGTATACACACAAAATTTATTTTTTA [CACACA_site2873]  6.68
37. TTTTTATGTGTATATTATTACATTTACATCTTTAAC [CACACA_negctrl_site1676]  6.64
38. AAAAAAAAAAAAGGCACACAAACATATGTAGACATA [CACACA_site2284]  6.61
39. TATTTATTGTGACACTTTTATTATTTTATGATAAAA [CACACA_negctrl_site37]  6.6
40. TTTTTCATAAAACACACACACAAAAATAATGTGGAA [CACACA_site3687]  6.56
41. ATTTAAGATTTAATCACACACATATATATTATATAC [CACACA_site2907]  6.55
42. AAAAGAAGATAATACAGTACAGAATAATATAAAATA [XGTACX_site5962]  6.51
43. ATAATAAAATAAATCACACATAATATAATGTAATAT [CACACA_site6144]  6.49
44. ACTGAAAAAAGAAATACACACATTCTGGATCATATA [CACACA_site3860]  6.47
45. ATTTTTTTTTGTGTATATAAATAAATAAATATATAT [GTGCAC_negctrl_site603]  6.47
46. TTAATATGAAATAAATGTACATAATACATAATAAAA [XGTACX_site6194]  6.44
47. TTCTGTATAATATAAAAACAAAAATTAAATTAAAAC [CACACA_negctrl_site81]  6.43
48. TTTCAAAATGTGTAAAATAAAAATAATATCATTACA [TGCATGCA_negctrl_site521]  6.42
49. AATGGGGAAGGTTCTACACACAACGCAAATGCCTTA [CACACA_site2758]  6.41
50. AAAAAAAAAAAAAACACACACATATAATATATTTAA [CACACA_site1337]  6.35
51. TTTAAGAATTAACGGGGTACAATTCTTAAATATATA [XGTACX_site669]  6.33
52. TTTTTTTTTTTCAATAGTACTTTCCATTTACATATA [XGTACX_site3889]  6.32
53. AAAAAAAAATCAAAATGTACTTATTTTTATAATAAT [XGTACX_site4712]  6.31
54. TTTTATTTTTAAAATTGTACATTATTATTGTTATTT [XGTACX_site1439]  6.3
55. TAAAATATATTTTTCTGTACACAAAAATATATTAAA [XGTACX_site2813]  6.24
56. TATGTATATATATTAACACACAAAAAAAAAAAAAAA [CACACA_site1812]  6.2
57. TCTACATATTAATTATGTACGAATTATTATTAGTAA [XGTACX_site6924]  6.03
58. AAATGTGAACTATAATAATTTCAACGTCTGATATAA [TGCATGCA_negctrl_site440]  5.94
59. AAGAAAAAGACTTCATGAAAAAGAATTTTTTTAATT [TGCATGCA_negctrl_site473]  5.86

Reference: the supplement of paper PMC11417369
